PLC-beta3 inh: human PLC-beta3 inhibitors, primary screen, biochemical, fluorescence; 0.18% of 370,000 active; AID 720704, 2013; Purified PLC-beta3, fluorogenic substrate; inhibition, % at 12.2 µM; in the data active = inhibition above about 11%;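 also: 0% = median of compound wells on plate and 100% = full blocker control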
AHR activator: AHR activators, primary screen, cell-based, luminescence, luciferase reporter, human; AHR-responsive luciferase reporter cells; AID 2796, 2010; 2.5% of 320,000 active; activation, % at 5 µM; in the data active = activation above about 47%;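 also: 0% = vehicle wells and 100% = reference agonist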
Target sequence (P35869 whole entry, looked up): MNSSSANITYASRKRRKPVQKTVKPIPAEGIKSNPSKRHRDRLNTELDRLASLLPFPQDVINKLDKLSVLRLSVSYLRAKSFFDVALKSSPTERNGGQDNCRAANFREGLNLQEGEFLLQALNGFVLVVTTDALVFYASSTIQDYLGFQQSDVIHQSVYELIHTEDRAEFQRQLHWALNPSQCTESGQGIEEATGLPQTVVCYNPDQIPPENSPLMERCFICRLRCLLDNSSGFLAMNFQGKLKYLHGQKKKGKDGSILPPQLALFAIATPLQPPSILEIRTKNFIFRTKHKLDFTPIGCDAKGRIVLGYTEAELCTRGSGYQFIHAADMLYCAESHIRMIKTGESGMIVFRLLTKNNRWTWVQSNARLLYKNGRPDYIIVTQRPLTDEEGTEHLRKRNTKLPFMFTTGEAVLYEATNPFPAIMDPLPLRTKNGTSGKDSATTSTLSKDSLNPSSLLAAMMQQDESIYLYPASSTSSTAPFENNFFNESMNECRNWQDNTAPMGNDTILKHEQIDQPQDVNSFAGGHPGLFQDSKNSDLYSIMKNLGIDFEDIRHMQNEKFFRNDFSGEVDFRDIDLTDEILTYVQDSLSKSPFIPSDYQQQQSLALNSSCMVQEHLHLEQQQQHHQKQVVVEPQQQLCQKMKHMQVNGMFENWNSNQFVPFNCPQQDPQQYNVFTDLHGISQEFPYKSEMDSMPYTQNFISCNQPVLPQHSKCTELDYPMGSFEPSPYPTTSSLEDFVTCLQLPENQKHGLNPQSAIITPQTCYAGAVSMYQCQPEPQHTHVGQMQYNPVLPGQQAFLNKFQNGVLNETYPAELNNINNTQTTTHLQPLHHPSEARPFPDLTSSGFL
HIF act: HIF pathway transcriptional activators, primary screen, cell-based, U2OS HRE-luciferase, luminescence; U2OS HRE-luciferase reporter; normalized: DMSO 0%, desferrioxamine 100%; activation, % at 7.5 µM (by protocol); 0.32% of 300,000 active; AID 1910, 2009;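 active = mean activation of at least 10% of the iron chelator positive control signal, with at least half of replicates also reaching 10%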
PLC-gamma1 inh: PLC-gamma1 enzyme inhibitors, primary screen, biochemical, fluorescence, purified enzyme; inhibition, % at 12.2 µM; AID 720700, 2013; 1-phosphatidylinositol 4,5-bisphosphate phosphodiesterase gamma-1 (Homo sapiens), P19174; 0.84% of 370,000 active; fluorogenic substrate; in the data active = inhibition above about 9.5%
sPLA2-III inh: human group III sPLA2 inhibitors, primary screen, biochemical, QFRET, BODIPY PC-A2 liposome substrate | Group 3 secretory phospholipase A2 (Homo sapiens), Q9NZ20 | QFRET BODIPY PC-A2 liposome hydrolysis, fluorescence | inhibition, % at 12.2 µM | 0.56% of 370,000 active;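 active = inhibition above mean plus 3 SD of compounds lying within the high and low control bounds, cut at about 19% in these data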;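 also: 0% = median of test compound wells and 100% = no enzyme DMSO wells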
Yeast superoxide: reduction of superoxide in aged yeast, primary screen, HTS | 0.18% of 330,000 active | S. cerevisiae aged cells, superoxide DHE fluorescence; hits give low values | superoxide response (% of plate mean), % at 10 µM;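 active = superoxide response under a set limit, about three screen SD below normal, cut at about 65% in these data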;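 also: yeast aged for seven days with compound at 30 °C before DHE staining; 100% = average MFI of all compound-treated wells on the plate with controls excluded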
The depositor's hits bear a star; i = inactive; · = no result given. Sampled rows, rich in hits. Any-hit rate of the full collection: about 3.9%.

SMILES	PLC-beta3 inh	AHR activator	HIF act	PLC-gamma1 inh	sPLA2-III inh	Yeast superoxide
O=C(Nc1nccs1)c1sc2ccccc2c1Cl	-23	47*	-1	-20	-13	122
CCCCCNC(=O)c1ccc2c(=O)n(CCCN3CCCC3=O)c(=S)[nH]c2c1	-2	4	0	0	0	103
Cc1cc(C)nc(NC(=S)N2CCN(c3ccc(Cl)c(Cl)c3)CC2)c1	2	·	·	1	9	·
O=C(CCc1ccccc1)N/N=C/c1cc(Br)ccc1O	-107	33	12*	-92	-23	111
Fc1ccc(C2=Nn3c(nnc3-c3n[nH]c4c3CCC4)SC2)cc1	-1	54*	0	-1	-4	93
CC(C)C[C@H]1CN=C(Nc2ccccc2)N1CCC1CCCCC1	3	-3	0	2	3	106
COc1ccc2[nH]c(=O)c(-c3noc(-c4ccccc4)n3)cc2c1	-209	25	1	-153	4	108
CCN(CC)c1ccc(C2Nc3cccc4cccc(c34)N2)c(O)c1	-69	71*	·	-45	6	104
CC1CC(C)CN(C(C(=O)NC2CCCCC2)c2ccnc3ccccc23)C1 (configuration not stated)	1	·	·	-1	0	·
Oc1c(C(Nc2nc3ccccc3s2)c2ccco2)ccc2cccnc12 (configuration not stated)	-21	25	31*	-12	34*	135
COc1cccc(C(=O)NN2CC(O)=C(c3nc(C)cs3)C2=N)c1	-37	53*	0	-20	-4	101
CNC(=S)N/N=C1\CC(c2ccccc2)Oc2ccccc21 (configuration not stated)	1	4	-1	3	1	86
COC(=O)[C@]12CCCCC=C1N(Cc1ccc(Cl)cc1Cl)C(=O)[C@H](CC(=O)N1CCN(C(=O)C3CC3)CC1)C2	-3	·	·	0	-12	·
CNc1ccccc(-c2ccc3ccccc3n2)c1=O	-43	50*	3	-41	-12	102
NS(=O)(=O)c1ccc(CNC(=O)c2ccc3c(=O)n4c(nc3c2)CCC4)cc1	-21	13	0	-15	-7	102
O=S(=O)(N/N=C\c1ccc2c(c1)OCO2)c1ccc(F)cc1	2	·	0	3	-4	102
O=C(/C=C/c1ccco1)Nc1cccc2cccnc12	-52	48*	1	-46	-2	101
COc1ccc(-c2ccc(SCC(=O)Nc3cccc(C(C)=O)c3)nn2)cc1OC	-10	14	5	-1	-3	88
Cc1ccc(OC(C)C(=O)N2CC(=O)Nc3ccccc32)c(C)c1 (configuration not stated)	-6	1	1	-2	0	113
O=C(Nc1ccc2c(c1)OCO2)[C@@H]1[C@@H]2C(=O)N(C3CCCCC3)C(=O)[C@@H]2C2c3ccccc3C=CN21 (some centres not stated)	-6	53*	0	-4	-4	95
Cc1cc(OC(F)F)ccc1NC(=O)Nc1ccc2c(c1)OCO2	-9	66*	0	-2	9	114
O=C1N=C(N2CCOCC2)S/C1=C/c1ccc(-c2ccc(F)cc2)o1	-72	82*	0	-62	-1	104
O=c1c2ccc([N+](=O)[O-])c3cccc(c32)c2nc3ccccc3n12	·	50*	0	·	·	98
CCn1c(SCC(=O)N(C)c2ccccc2)nc2c([nH]c3ccccc32)c1=O	-6	72*	0	1	4	90
COC(=O)C[C@H]1CC[C@H]2[C@H](COc3ccc(NS(=O)(=O)c4cccc(OC)c4)cc3C(=O)N2C)O1	1	·	·	0	-3	·
SMILES	PLC-beta3 inh	AHR activator	HIF act	PLC-gamma1 inh	sPLA2-III inh	Yeast superoxide
O=C(NCC1COCCO1)C1CCN(S(=O)(=O)c2ccc(Br)s2)CC1 (configuration not stated)	0	·	·	-2	4	·
O=C(Nc1nc(-c2ccc(F)c(F)c2)cs1)c1cnccn1	-3	13	·	4	-2	104
COc1ccc(-n2c(COc3cccc4ccccc34)nnc2SCC(=O)NCc2ccco2)cc1	-2	2	0	1	-23	101
CC1(C)Cc2c(cnn2-c2ccccc2)C(NC(=O)CCCn2cncn2)C1 (configuration not stated)	-10	·	1	1	0	97
CC(C)(C)c1ccc(-c2nnc(SCC(=O)Nc3cccc4ccccc34)n2Cc2ccco2)cc1	2	·	·	5	-22	·
COc1ccc2sc(-c3ccc(SC)cc3)c(/C=C/c3ccc(OC)c(OC)c3)c2c1	-199	49*	·	-183	-4	98
COc1cccc(Nc2ncnc3ccc(Br)cc23)c1	-35	·	·	-22	7	·
N#CC1C(C#N)N2CCCN2C1c1ccc(Cl)cc1 (configuration not stated)	-9	48*	-1	-6	-10	97
CCCCCCCCN1CC(Cc2cc3ccccc3c3ccccc23)N(c2ccccc2)c2ccccc2C1=O (configuration not stated)	-1	·	·	3	-6	·
Cc1ccsc1C(=O)NC1CCCN(Cc2ccc(Cl)cc2)C1 (configuration not stated)	-10	·	-1	1	1	109
CCC1CCC/C1=N\NC(=O)c1ccccc1C (configuration not stated)	7	4	0	10*	-3	100
N#Cc1c(NCc2ccccc2)ccnc1NCc1cccnc1	-1	8	-1	-3	-3	101
CC1=CC(C)(C)N(C(=O)CSc2nncn2C)c2ccccc21	-1	1	-1	-3	5	118
O=C(NCc1ccco1)c1cc(-c2cccs2)on1	0	2	21*	4	-1	70
O=C(O)c1ccccc1N/N=C\c1ccnc2ccccc12	-4	65*	0	-3	-2	106
N#C/C(=C\c1ccc(-c2ccccc2[N+](=O)[O-])o1)C(=O)Nc1nc(-c2cccs2)cs1	-16	59*	0	-17	-6	103
O=c1c2cc(Br)ccc2nc(-c2ccccc2)n1O	-10	48*	2	-3	7	112
COc1ccccc1C(=O)c1nc2ccccc2n1C	0	62*	1	3	0	100
C/C(=N\Nc1cc(-c2ccccc2)nc(-c2ccc(Br)cc2)n1)c1cccc(N)c1	-1	71*	0	-3	4	110
COc1cc(C(=O)N2CCN(C(=O)Cc3ccccc3)CC2)cc(OC)c1OC	2	-1	13*	1	0	111

Source: PubChem BioAssay
